# Source: the supplement of paper PMC7411054
# Tests used:
# Details in all cases: treatment time: 24 h
# HepG2-CANX-COX4 = assay: lowest phenotypically active concentration; higher = less potent
# Summary of the method: (§1)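 Fifteen reporter lines derived from A549, HepG2 and WPMY1 cells by gene editing, carrying BFP for segmentation plus GFP and RFP/FusionRed markers, were exposed to 0.3, 1, 3 or 9 µM for 24 h in four wells each and imaged live. Live-cell features from each well were normalised to solvent control wells. A well set counted as deviating when ≥3 of 4 wells lay beyond the 95th percentile of control Euclidean distances, and as reproducible when the median replicate Pearson correlation exceeded the 95th percentile of non-replicates. Phenotypic activity was assigned only when both criteria were met.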
# HepG2-TP53BP1-CLTA = assay: as above
# Summary of the method: as §1
# HepG2-TUBA1B-RELA = assay: as above
# Summary of the method: as §1
# WPMY1-ACTB-RAB5A [1] = assay: as above
# Summary of the method: as §1
# WPMY1-CANX-COX4 = assay: as above
# Summary of the method: as §1
# WPMY1-GM130-SQSTM1 = assay: as above
# Summary of the method: as §1
# WPMY1-TP53BP1-CLTA = assay: as above
# Summary of the method: as §1
# WPMY1-TUBA1B-RELA = assay: as above
# Summary of the method: as §1
# WPMY1-ACTB-RAB5A [2] = assay: phenotypically active (imaging signature differs from DMSO and reproducible) at any of 0.3-9 uM (binary (1 = active, 0 = inactive)); higher = active
# Summary of the method: as §1
# HepG2-ACTB-RAB5A = assay: lowest phenotypically active concentration; higher = less potent
# Summary of the method: as §1
Structure (SMILES),lowest phenotypically active concentration (HepG2-CANX-COX4) [µM],lowest phenotypically active concentration (HepG2-TP53BP1-CLTA) [µM],lowest phenotypically active concentration (HepG2-TUBA1B-RELA) [µM],lowest phenotypically active concentration (WPMY1-ACTB-RAB5A [1]) [µM],lowest phenotypically active concentration (WPMY1-CANX-COX4) [µM],lowest phenotypically active concentration (WPMY1-GM130-SQSTM1) [µM],lowest phenotypically active concentration (WPMY1-TP53BP1-CLTA) [µM],lowest phenotypically active concentration (WPMY1-TUBA1B-RELA) [µM],phenotypically active (WPMY1-ACTB-RAB5A [2]),lowest phenotypically active concentration (HepG2-ACTB-RAB5A) [µM]
CNc1nc(-c2ccc3c(N)n[nH]c3c2)cc(N2C[C@@H](C(=O)NC3CCCCC3)CC[C@H]2C)n1,3,3,9,1,1,≤ 0.3,≤ 0.3,1,1 (active),
O=C(O)[C@]1(Cc2cccc(Nc3nccs3)n2)CC[C@@H](Oc2cccc(Cl)c2F)CC1,1,≤ 0.3,≤ 0.3,≤ 0.3,1,,≤ 0.3,≤ 0.3,1 (active),≤ 0.3
O=C1c2ccccc2-c2nc3nonc3nc21,≤ 0.3,3,3,3,9,,,3,1 (active),3
CC(C)(C)c1cc(NC(=O)Nc2ccc(-c3cn4c(n3)sc3cc(OCCN5CCOCC5)ccc34)cc2)no1 [quizartinib],,,3,3,1,9,9,3,1 (active),9
CN1CCN([C@H]2CC[C@H](n3cc(-c4ccc(Oc5ccccc5)cc4)c4c(N)ncnc43)CC2)CC1,1,1,≤ 0.3,≤ 0.3,,≤ 0.3,1,≤ 0.3,1 (active),≤ 0.3
Cc1cc2c(F)c(Oc3ncnn4cc(OC[C@@H](C)O)c(C)c34)ccc2[nH]1 [brivanib],9,9,9,3,9,,3,9,1 (active),9
N#CC[C@@H](C1CCCC1)n1cc(-c2ncnc3[nH]ccc23)cn1 [ruxolitinib-(S)],9,9,9,9,9,,,3,1 (active),
